# Many of the other results were omitted from the sample, so hits are more common in it than they were.
# Tgondii IFNg = T. gondii growth inhibition under IFN-gamma; Toxoplasma gondii growth in IFN-gamma-treated host cells; hits give low values; activity change, negative = inhibition, % (concentration not given with the values); actives 3.8% (n = 69,000); in the data active = activity change below about -70%, passing the limit was not always enough;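 note: host cells are HeLa cells infected with Toxoplasma gondii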
# Numbers without * were called inactive; ! = not active in a repeat.
SMILES,Tgondii IFNg
O=C(Nc1c(C(=O)O)[nH]c2ccccc12)NC1CCCCC1,7
Cc1nc(-c2ccc(F)cc2)sc1CCNC(=O)c1ccccc1Cl,-72*
C=CCn1c(=O)c(C(=O)Nc2ccc(F)c(F)c2)c(O)c2ccccc21,199
CCS(=O)(=O)N1CCC2(CCC2NC(=O)c2cnccn2)CC1 (stereo not given),6
CCN1C(=O)CCC12CCCN(S(=O)(=O)c1cccs1)CC2 (stereo not given),-10
N#Cc1ncccn1,9
O=C(COc1nsnc1N1CCOCC1)N(Cc1ccncc1)C1CCCCC1,-11
Cc1ccc(NC(=O)CN2C(=O)CCc3cc(S(=O)(=O)N4CCC(C)CC4)ccc32)cc1C,-99*
CC1(C)OC(=O)N(c2ccccc2)C12C=Cc1cc3ccccc3cc1O2 (stereo not given),-16
CCn1c(CC2CCN(CCc3ccccc3)CC2)n[nH]c1=O,-5
N/C(Cc1ccc(Cl)cc1Cl)=N\OC(=O)c1ccc(Br)o1,-86*
O=C(Nc1cccnc1)c1cncc(NS(=O)(=O)c2ccccc2)c1,-3
Cc1ccc(-c2nc(C(N)=O)c3[nH]c(=O)n(Cc4ccccc4)c3n2)s1,-8
O=S(=O)(c1ccc(F)cc1F)n1nccc1-c1ccc(-c2ccc(F)cc2F)o1,-111*
CCc1cn[nH]c1C1CCN(C(=O)C2(S(=O)(=O)c3ccccc3)CC2)CC1,-22
Clc1cccc(-c2nnc(-c3nc(NCc4ccco4)c4ccccc4n3)o2)c1,-69
FC(F)(F)C(F)(F)C(F)(F)N(C(F)(F)C(F)(F)C(F)(F)F)C(F)(F)C(F)(F)C(F)(F)F,4
Cc1cc(C)n(Cc2nc(-c3ccc(NC(=O)Cc4ccccc4C)cc3)oc2C)n1,41
Cc1ccc(CNC(=O)c2nc(Nc3cccc(C)c3)c3ccccc3n2)cc1,-79*
COc1ccc2c3c([nH]c2c1)[C@H](CO)N(Cc1ccccc1OC)CC31CN(C(C)=O)C1,-53
COc1ccc(-c2[nH]ncc2CN2CCN(C)CC2)cc1,62
CCC(=O)OCC(=O)[C@@]1(OC(=O)CC)[C@@H](C)C[C@H]2[C@@H]3CCC4=CC(=O)C=C[C@]4(C)[C@@]3(F)[C@@H](O)C[C@@]21C,-1
CC(=O)O/N=C1/C(=O)N(Cc2cc(Cl)ccc2Cl)c2ccc(Cl)cc21,-79*
CC1CCN(S(=O)(=O)c2ccc3c(c2)CCC(=O)N3CC(=O)NCc2ccccc2)CC1,-11
CCS(=O)(=O)N1CCCCN2[C@H](C1)[C@@H](c1ccc(C#Cc3ccccn3)cc1)[C@@H]2CO,-4
SMILES,Tgondii IFNg
COc1ccc(-c2cc(C(F)(F)F)n3nc(-c4cccs4)cc3n2)cc1,-51
CCn1nc(C)c(NC(=O)CNC(c2nccn2C)C(C)C)c1C (stereo not given),42
C[C@@H]1CN([C@@H](C)CO)C(=O)Cc2cc(N(C)C)ccc2O[C@H]1CN(C)Cc1ccc(-c2ccccc2)cc1,69
CNC(=O)[C@@H](NC(=O)[C@H](CC(C)C)[C@H](O)C(=O)NO)C(C)(C)C,14
Cc1nc(-c2ccc(F)cc2)sc1CCNC(=O)C12CC3CC(CC(C3)C1)C2,-91*
CN1C(=O)c2cc(NC(=O)c3cccc(F)c3)ccc2OC[C@@H]2O[C@@H](CC(=O)NCC3CCCCC3)CC[C@@H]21,-46
Cc1cccc(-c2nc(C)c(CCNC(=O)C(=O)Nc3c(C)cc(C)cc3C)s2)c1,-79*
C[C@H]1CC=CC[C@H](c2ccc(F)cc2)NC(=O)[C@@H](Cc2ccccc2)N(C)C(=O)c2ccccc2O1 (mixture of isomers),-30
O=c1oc2ccccc2n1CCN1CCCC2(CCNC2)C1 (stereo not given),-39
CCN(CC)C(=O)N(CC1=CCCN(C)C1)C[C@@H]1CCC(=O)N1,-44
CN1CCN(c2ccc3ccc(C(=O)Nc4cccc(Cl)c4)cn23)CC1,-38
C#CC1(OCC(O)CN2CCN(c3ccccc3OC)CC2)CCCCC1 (stereo not given),18
O=C1c2cccc(O)c2C(=O)c2c(O)cc(CO)cc21,-62
CCCCCN(C)C(=O)c1ncn2c1CN(CC1CC1)S(=O)(=O)c1ccccc1-2,-1
COC(=O)c1c(NCC(C)O)c2cc(F)ccc2[nH]c1=O (stereo not given),19
c1ccc2c(c1)CC(Nc1nc(C3CCCC3)nc3c1CNC3)CO2 (stereo not given),2
Cc1ccc(F)cc1S(=O)(=O)N1CCC(c2nc(C(=O)N3CCCC3)c(C)o2)CC1,-82*
CC(=O)N1CCC2(CC1)OC(=O)C(C)=C2C(=O)NC1CCCC1,123
OCCCNC(c1ccccc1)(c1ccccc1)c1ccccc1,-37
COc1ccc(CN(C)C[C@@H]2OCCCC[C@@H](C)Oc3ccc(NC(=O)C4CCCCC4)cc3C(=O)N([C@H](C)CO)C[C@@H]2C)cc1,161
Cc1[nH]c(C)c2c(=O)n(Cc3ccccc3Cl)ncc12,26
O=C(CC(=O)c1ccccc1O)c1ccc(F)cc1,-109*
CCNc1ncc(CN2C[C@H](N)C[C@H]2C(=O)NC)cn1,-27
Cc1cccc(CN2C(=O)CC[C@H]3[C@H]2CCN3C(=O)c2ccoc2C)n1,-3
Cc1ccc(-c2nc(Cn3nnc(C(=O)NC4CCCC4)c3C)c(C)o2)cc1,-101*
